Measurements as given in the supplement of paper PMC7156485.
Where “and” joins values, the source holds several entries; their conditions need not be identical. Identical values can stand only once. ± gives the standard deviation of the averaged measurements.

Tests used:
Conditions in all cases: concentration: 10 µM; 24 h
HCC1569 [1] = assay: cell number relative to DMSO (% of DMSO); higher = more cells (less growth inhibition / toxicity)
In short: (§1)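 HCC1569 and TDF cells (800 per well, 384-well plates, RPMI with 10% FBS) were treated with compounds at 10 µM for 24 h at 37 °C, in triplicate. Cells were fixed in 3.7% formaldehyde and stained with a rabbit anti-H1.0 antibody, an AlexaFluor 647 secondary and DAPI; six fields per well were imaged at ×10. H1.0 nuclear intensity or cell number is expressed as percent of the plate DMSO control, taking the median of replicates. HCC1569 values were smoothed for positional effects.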

TDF [2] = assay: as above
In short: as §1

TDF [3] = assay: H1.0 immunofluorescence intensity relative to DMSO (% of DMSO); higher = stronger H1.0 induction, active = 120 or more
In short: as §1

HCC1569 [4] = assay: H1.0 immunofluorescence intensity relative to DMSO (% of DMSO); higher = stronger H1.0 induction, active = 140 or more
In short: as §1
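Throughout, for H1.0 immunofluorescence intensity relative to DMSO: TDF is a line of transformed human dermal fibroblasts of mesenchymal origin.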
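Throughout, for cell number relative to DMSO: TDF denotes transformed human dermal fibroblasts of mesenchymal origin.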

| Structure (SMILES) | cell number (HCC1569 [1]) | cell number (TDF [2]) | H1.0 immunofluorescence intensity (TDF [3]) | H1.0 immunofluorescence intensity (HCC1569 [4]) |
| --- | --- | --- | --- | --- |
| CCCCC=CCCCCCCCCC(=O)O [10(Z)-Pentadecenoic acid] | 101 | 102 | 103 (inactive) | 104 (inactive) |
| C=CCCCCCCCCCC(=O)O [11-Dodecenoic acid] | 97.4 | 98.7 | 102 (inactive) | 103 (inactive) |
| CC1c2cccc(O)c2C(O)=C2C(=O)C3(O)C(O)=C(C(N)=O)C(=O)C(N(C)C)C3C(O)C21 (stereo unspecified) [Doxycycline] | 101 | 93.9 | 108 (inactive) | 115 (inactive) |
| CCCCCC(O)C=CC=CCC=CCCCCCCC(=O)O (stereo unspecified) | 99.9 | 104 | 99.2 (inactive) | 94.6 (inactive) |
| NC(N)=NCCC[C@H](N)C(=O)O [L-Arginine] | 102 | 107 | 93.7 (inactive) | 98.6 (inactive) |
| CC[n+]1c(C=CN(C)c2ccccc2)n(-c2ccccc2)c2ccc(-c3nc4ccccc4s3)cc21.[I-] [Akt Inhibitor IV] | 38.7 | 21.3 | 148 (active) | 66.5 (inactive) |
| CC1=C(CC(=O)O)c2cc(F)ccc2C1=Cc1ccc(S(C)=O)cc1 (stereo unspecified) [Sulindac] | 103 ± 2 | 111 ± 6.2 | 95 (inactive) | 100 (inactive) |
| COc1cc2ncnc(Nc3ccc(F)c(Cl)c3)c2cc1OCCCN1CCOCC1 | 80.2 | 101 | 105 (inactive) | 112 (inactive) |
| Nc1cccc(-c2cc3c(Oc4cccc(O)c4)ncnc3[nH]2)c1 [GSK3b Inhibitor XII, TWS119] | 60.2 | 55 | 112 (inactive) | 214 (active) |
| CCCNCC(O)COc1ccccc1C(=O)CCc1ccccc1.Cl (stereo unspecified) [Propafenone hydrochloride] | 95.4 | 103 | 99.2 (inactive) | 102 (inactive) |
| COc1cc2oc(-c3ccc(O)c(O)c3)cc(=O)c2c(O)c1OC | 75 | 82 | 91.1 (inactive) | 118 (inactive) |
| CCC(=C(c1ccccc1)c1ccc(OCCN(C)C)cc1)c1ccccc1 [Tamoxifen] | 103 | 99.1 | 97.7 (inactive) | 114 (inactive) |
| CCCCCCC(C(C)O)n1cnc2c(N)ncnc21.Cl (stereo not drawn) [erythro-9-(2-Hydroxy-3-nonyl)adenine hydrochloride] | 104 | 108 | 90.1 (inactive) | 88.6 (inactive) |
| O=C1CC(c2ccc(O)cc2)Oc2cc(O)cc(O)c21 (stereo unspecified) [Naringenin] | 99.9 | 110 | 90.6 (inactive) | 85.4 (inactive) |
| CC(O)C(O)C1CNc2[nH]c(N)nc(=O)c2N1.Cl.Cl [(6R)-5,6,7,8-Tetrahydro-L-biopterin hydrochloride] | 105 | 110 | 89.2 (inactive) | 103 (inactive) |
| Cc1cc(C(C)(C)C)cc(C)c1CC1=NCCN1.Cl [Xylometazoline hydrochloride] | 97.5 | 93.3 | 98.3 (inactive) | 110 (inactive) |
| N=C(N)c1ccc(OCCCCCOc2ccc(C(=N)N)cc2)cc1.O=S([O-])OCCO.O=S([O-])OCCO [Pentamidine isethionate] | 93.1 | 90.6 | 103 (inactive) | 97.2 (inactive) |
| O=C1C=CC(=C2NC(c3ccncc3)=C(c3ccc(F)cc3)N2)C=C1 | 79.5 and 79.7 | 95.1 and 96.9 | 97.7 (inactive) and 97.1 (inactive) | 125 (inactive) and 124 (inactive) |
| COC(=O)c1ccc2c(c1)NC(=O)C2=C(Nc1ccc(N(C)C(=O)CN2CCN(C)CC2)cc1)c1ccccc1 [Vargatef] | 95.2 | 106 | 84.3 (inactive) | 113 (inactive) |
